A collection of fitness landscapes (doi:10.1016/j.celrep.2020.107928)
The full ranking holds about 81,000 sequences; the median of “one-hybrid fitness for binding parS DNA” is about -0.17, and the highest 2% start at about 0.51. The entries come from a sample that favours the highest values as a whole.

B1: Caulobacter ParB omega fusion; a variant is named by its letters at X, in order, B8GW30 (parent)
chain: MESVVVGEPGMSEGRRGLGRGLSALLGEVDAAPAQAPGEQLGGSREAPIEILQRNPDQPRRTFREEDLEDLSNSIREKGVLQPILVRPSPDTAGEYQIVAGERAWRAAQRAGLKTVPIMVRELDDLAVLEIGIIENVQRADLNVLEEALSYKVLMEKFERTQENIAQTIGKSXSHVANXMRLLXLPDEVQSYLVSGELTAXHARAIAAAADPVALAKQIIEGGLSVRETEALARKAPNLSAGKSKGGRPPRVKDTDTQALESDLSSVLGLDVSIDHRGSTGTLTITYATLEQLDDLCNRLTRGI

Variants of: B1
Experiment: one-hybrid fitness for binding parS DNA (scaled: cognate 1, non-cognate 0); higher = stronger binding
Settings: with parS DNA site
Method in brief: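 Values were rescaled so that cognate is 1 and non-cognate is 0. Each is a fitness, the log change in a variant's read ratio to wild type from Illumina reads of plasmids before and after selection, with three replicate libraries pooled and variants under 10 reads dropped. Selection of the Caulobacter ParB libraries, four specificity codons randomised, used E. coli USO with a HIS3 reporter, site 19 bp from the promoter, on M9-minus-histidine with 0.1 mM IPTG and 5 mM 3-AT for 48 hours at 37°C.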

Variant | one-hybrid fitness for binding parS DNA
TVWR | ≤ 0.2
ANGP | ≤ 0.2
NLAR | ≤ 0.2
SREP | ≤ 0.2
GNAS | ≤ 0.2
RMES | 0.956
RKES | 0.899
RIEP | ≤ 0.2
RKEP | ≤ 0.2
RKEN | 0.351
RTES | 0.985
RTEH | 0.208
RIES | 0.93
RMEP | ≤ 0.2
RIEN | 0.279
RTED | ≤ 0.2
RMED | ≤ 0.2
SVCD | ≤ 0.2
VPCS | ≤ 0.2
QSKG | ≤ 0.2
MNTS | ≤ 0.2
SEHV | ≤ 0.2
RLMV | ≤ 0.2

Variant | one-hybrid fitness for binding parS DNA
TMAV | ≤ 0.2
QAEE | ≤ 0.2
RSDI | ≤ 0.2
RMKQ | ≤ 0.2
RMVP | 0.206
RMKF | 0.439
RMVH | ≤ 0.2
RMKC | 0.849
RMVC | 0.96
EAIW | ≤ 0.2
RITH | 0.214
RITN | 0.409
RTTS | 0.943
RTTH | 0.232
RSTS | 0.986
RKTS | 0.815
RKTD | ≤ 0.2
RSTH | 0.234
RTTP | ≤ 0.2
RITS | 0.992
RKTH | ≤ 0.2
RSTD | ≤ 0.2
IIGK | ≤ 0.2

Variant | one-hybrid fitness for binding parS DNA
ENYG | ≤ 0.2
PEAY | ≤ 0.2
HKGC | ≤ 0.2
KDVC | ≤ 0.2
LAWM | ≤ 0.2
IPRY | ≤ 0.2
RCTS | 0.984
RFTH | ≤ 0.2
RHTS | 0.893
RLTP | ≤ 0.2
RHTP | ≤ 0.2
RFTS | 1.01
RLTS | 0.984
RHTN | 0.384
RLTH | 0.232
RPTS | ≤ 0.2
RCTN | 0.475
RFTP | ≤ 0.2
CLVL | ≤ 0.2
FTSY | ≤ 0.2
KNRS | ≤ 0.2
LLFA | ≤ 0.2
AVGG | ≤ 0.2

Variant | one-hybrid fitness for binding parS DNA
AARP | ≤ 0.2
SKSL | ≤ 0.2
VMLN | ≤ 0.2
SWPW | ≤ 0.2
AGLI | ≤ 0.2
MFAT | ≤ 0.2
RMTN | 0.45
RMTD | 0.207
RMTS | 0.975
RATH | 0.255
RATS | 1
RATD | ≤ 0.2
RFVP | ≤ 0.2
RFVT | 0.614
RFKP | ≤ 0.2
NFKT | ≤ 0.2
RFVQ | ≤ 0.2
RFKT | 0.902
GMAG | ≤ 0.2
DNQC | ≤ 0.2
KSSE | ≤ 0.2
PNYS | ≤ 0.2
RTFD | ≤ 0.2

Variant | one-hybrid fitness for binding parS DNA
RTAC | 0.98
RTAF | 0.256
RTAN | 0.429
RTFN | 0.436
RTFC | 0.986
ITKL | ≤ 0.2
KWHC | ≤ 0.2
QGYA | ≤ 0.2
RHMY | 0.383
RHMG | 0.932
RIMG | 0.996
RKMM | 0.283
RIMR | ≤ 0.2
RHMK | ≤ 0.2
RIMM | 0.377
NFMG | ≤ 0.2
DFMG | ≤ 0.2
RFMG | 0.864
RKMQ | ≤ 0.2
RKMG | 0.951
AATS | ≤ 0.2
LNQW | ≤ 0.2
ILSS | ≤ 0.2

Variant | one-hybrid fitness for binding parS DNA
QYSS | ≤ 0.2
QVQQ | ≤ 0.2
YRRM | ≤ 0.2
RRMR | ≤ 0.2
RAMG | 0.995
RAMY | 0.435
RAMK | ≤ 0.2
REMG | ≤ 0.2
RRMM | ≤ 0.2
RRMG | 0.806
RPMG | ≤ 0.2
RSMG | 0.962
RSMR | ≤ 0.2
RDMG | ≤ 0.2
RCMG | 1.03
LNGD | ≤ 0.2
WSGR | ≤ 0.2
IRPG | ≤ 0.2
LHHS | ≤ 0.2
PPPY | ≤ 0.2
RMMQ | 0.215
RMMH | ≤ 0.2
RLMR | ≤ 0.2

Variant | one-hybrid fitness for binding parS DNA
RMMG | 0.985
RTMK | ≤ 0.2
RTMG | 1
RLMY | 0.49
RTMR | ≤ 0.2
RLMG | 1.02
MPYE | ≤ 0.2
MAAF | ≤ 0.2
SSTQ | ≤ 0.2
DFFS | ≤ 0.2
VTNA | ≤ 0.2
QCWG | ≤ 0.2
SHRE | ≤ 0.2
RRHI | ≤ 0.2
TAII | ≤ 0.2
LRVW | ≤ 0.2
AKPV | ≤ 0.2
QKYL | ≤ 0.2
RMIH | 0.223
